Data published in ChEMBL document CHEMBL4808148, “HDAC6 screening dataset using tau-based substrate in an enzymatic assay yields selective inhibitors and activators” (2021).
About 390 (7%) of roughly 5,600 compounds showed an effect of 50% or more. The sample as a whole holds a higher share of strong results than the screen did.

Target: T1, Protein deacetylase HDAC6 (Homo sapiens) (UniProt Q9UBN7)
T1 sequence (whole entry): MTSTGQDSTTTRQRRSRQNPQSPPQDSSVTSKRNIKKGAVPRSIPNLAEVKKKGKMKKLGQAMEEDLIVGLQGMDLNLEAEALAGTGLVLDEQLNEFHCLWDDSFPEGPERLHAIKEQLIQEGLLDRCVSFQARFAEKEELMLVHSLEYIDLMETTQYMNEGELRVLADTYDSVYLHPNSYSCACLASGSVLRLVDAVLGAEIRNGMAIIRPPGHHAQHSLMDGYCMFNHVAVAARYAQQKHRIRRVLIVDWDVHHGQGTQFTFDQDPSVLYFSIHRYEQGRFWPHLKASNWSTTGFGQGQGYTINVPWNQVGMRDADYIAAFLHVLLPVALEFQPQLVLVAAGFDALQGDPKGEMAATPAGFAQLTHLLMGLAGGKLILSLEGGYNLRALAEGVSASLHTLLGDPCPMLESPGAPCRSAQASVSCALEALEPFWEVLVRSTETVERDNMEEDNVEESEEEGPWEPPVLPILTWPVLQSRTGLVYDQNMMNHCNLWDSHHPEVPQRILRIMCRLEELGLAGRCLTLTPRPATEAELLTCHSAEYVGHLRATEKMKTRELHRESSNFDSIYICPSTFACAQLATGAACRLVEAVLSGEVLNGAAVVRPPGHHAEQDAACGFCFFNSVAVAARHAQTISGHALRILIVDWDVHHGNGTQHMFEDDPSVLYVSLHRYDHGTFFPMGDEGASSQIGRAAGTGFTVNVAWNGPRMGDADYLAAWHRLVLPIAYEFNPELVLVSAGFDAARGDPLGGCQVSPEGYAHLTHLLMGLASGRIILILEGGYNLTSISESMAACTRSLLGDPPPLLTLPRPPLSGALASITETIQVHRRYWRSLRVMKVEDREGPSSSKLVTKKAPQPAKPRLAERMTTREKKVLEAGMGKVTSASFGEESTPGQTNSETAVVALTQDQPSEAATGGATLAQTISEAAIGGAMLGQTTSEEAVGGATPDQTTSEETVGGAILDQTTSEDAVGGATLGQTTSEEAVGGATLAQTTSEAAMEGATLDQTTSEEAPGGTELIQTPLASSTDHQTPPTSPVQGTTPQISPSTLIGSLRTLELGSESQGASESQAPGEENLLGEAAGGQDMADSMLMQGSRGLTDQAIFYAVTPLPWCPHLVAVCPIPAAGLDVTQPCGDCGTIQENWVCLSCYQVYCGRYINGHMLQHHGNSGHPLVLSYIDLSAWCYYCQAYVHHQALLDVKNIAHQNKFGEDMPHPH
Settings: at 10 µM

In the case of Cc1cc(Cn2nnc3c(-c4ccco4)nc(N)nc32)ccc1N, the inhibition is reported as -1.08%.
Work on COc1ccc2cc1Oc1ccc(cc1)C[C@H]1c3c(cc4c(c3Oc3cc5c(cc3OC)CCN(C)[C@@H]5C2)OCO4)CCN1C yielded an inhibition of -6.05%.
Compound NC(=O)c1ccc2[nH]ccc2c1 has an inhibition of 11.2%.
In the case of Cc1cc(C)c2c(N)c(C(=O)NCc3ccc(Cl)cc3)sc2n1, the inhibition is reported as 16.5%.
Compound O=C1NC(c2cccc([N+](=O)[O-])c2)=CCN1c1ccccc1O has an inhibition of 31.3%.
In the case of N#Cc1cc2c(OCC(O)CN3CCN(C(c4ccccc4)c4ccccc4)CC3)cccc2[nH]1 (racemic), the inhibition is reported as 3.02%.
For CN1CCN(C2=Nc3ccccc3Sc3ccc(Cl)cc32)CC1, the inhibition was 29.6%.
In the case of Cc1cc([C@@H](C)Nc2ccccc2C(=O)O)c2nc(N3CCOCC3)cc(=O)n2c1, the inhibition is reported as 92.5%.
O=C1c2ccccc2C(=O)C1c1ccccc1 was tested, and the inhibition was 7.2%.
For C=C1/C(=C\C=C2/CCC[C@]3(C)[C@@H]([C@H](C)CCCC(C)C)CC[C@@H]23)C[C@@H](O)C[C@@H]1O, the inhibition was -2.44%.
With Cc1ccc(OCCSc2ncccn2)c(Br)c1 the inhibition was 99.3%.
Cn1c(=O)c2c(ncn2CC(=O)Nc2ccc(-c3ccccc3)nn2)n(C)c1=O showed an inhibition of 41.8%.
Work on O=C(O)c1ccc(CN2CCC(CN[C@@H]3C[C@H]3c3ccccc3)CC2)cc1 yielded an inhibition of 59.3%.
With Clc1ccc(N/N=C(\c2ccccc2)c2ccccn2)nc1 the inhibition was 25.9%.
Work on COc1cccc(CCc2ccccc2OCC(CN(C)C)OC(=O)CCC(=O)O)c1 (configuration not stated) yielded an inhibition of -7%.
Compound N[C@@H](Cc1ccc(B(O)O)cc1)C(=O)O has an inhibition of 0.83%.
CC(C)N(CCC(=O)c1ccc2ccccc2c1)Cc1ccccc1 was tested, and the inhibition was 59.8%.
In the case of C[C@@H]1CCCN1CCc1cc2cc(-c3ccc(C#N)cc3)ccc2o1, the inhibition is reported as 25.1%.
NC(C(=O)O)c1nnn[nH]1 (racemic) showed an inhibition of 4.47%.
Work on CCCC1(CCC)CCC2(CCN(CCCN(CC)CC)C2)CC1 yielded an inhibition of -1.4%.
With O=c1c(O)c(-c2ccc(O)c(O)c2)oc2cc(O)ccc12 the inhibition was 97.4%.
For C/C(O)=C(\C#N)C(=O)Nc1ccc(C(F)(F)F)cc1, the inhibition was 58%.
In the case of O=c1[nH]nc2c3c(cccc13)N=C(CN1Cc3ccccc3C1)N2, the inhibition is reported as -8.46%.
Work on CN(Cc1ccc(C(C)(C)C)cc1)Cc1cccc2ccccc12 yielded an inhibition of 2.21%.
O=C(Nc1cccc2cccnc12)c1ccc(N2C(=O)[C@@H]3[C@H](C2=O)[C@H]2C=C[C@@H]3C2)cc1 showed an inhibition of -1.4%.
In the case of Cc1cccc(C)c1-n1c(=O)c2cnc(Nc3ccc(N4CCN(C)CC4)cc3)nc2n2c3ccccc3nc12, the inhibition is reported as -1.49%.
CCN(CC)CCOC(=O)C1(c2ccccc2)CCCC1 showed an inhibition of 12.3%.
Compound Cc1ccc(C(=O)Nc2ccc(CN3CCN(C)CC3)c(C(F)(F)F)c2)cc1C#Cc1cnc2cccnn12 has an inhibition of 32.8%.
Cn1cc(/C=C2/C(=O)Nc3cccnc32)c2ccccc21 was tested, and the inhibition was 99.5%.
O=C(O)CCc1c[nH]c2ccccc12 gave an inhibition of 6.28%.
CCOc1cc2ncc(C#N)c(Nc3ccc(OCc4cccc(F)c4)c(Cl)c3)c2cc1NC(=O)/C=C/CN(C)C was tested, and the inhibition was -4.4%.
For O=C(Nc1ccc([N+](=O)[O-])cc1O)Nc1ccccc1Br, the inhibition was 101%.
COc1ccc2[nH]c3c(-c4cccc5ccccc45)nccc3c2c1 was tested, and the inhibition was 9.67%.
For O=C(N[C@@H]1CC[C@@H](c2cccc(F)c2F)CN(CC(F)(F)F)C1=O)N1CCC(n2c(=O)[nH]c3ncccc32)CC1, the inhibition was 21.5%.
Compound CCOC(=O)Nc1ccc2c(c1)N(C(=O)CCN1CCOCC1)c1ccccc1S2 has an inhibition of -0.7%.
With CN(C)C(=O)n1nnnc1Cc1ccc(-c2ccccc2)cc1 the inhibition was 26.8%.
With NC(C(=O)O)c1cc(O)ccc1Cl (configuration not stated) the inhibition was 15.3%.
O=C(O)c1cccnc1Nc1cccc(C(F)(F)F)c1 showed an inhibition of 74.8%.
O=C(O)c1ccc(NC(=O)[C@H](Cc2ccc(O)cc2)NC(=O)c2ccccc2)cc1 was tested, and the inhibition was 10.6%.
CC(C)N1CCN(c2ccc(C(=O)c3c(-c4ccc(O)cc4)sc4cc(O)ccc34)cc2)CC1 gave an inhibition of 15%.
For CCCCCCCC(=O)N[C@H](CN1CCCC1)[C@H](O)c1ccc2c(c1)OCCO2, the inhibition was 6.2%.
Cc1cc(=O)oc2c(C=O)c(O)ccc12 showed an inhibition of -7.63%.
CN(C)C(=O)Nc1cccc(-c2ccc(N(C)C)cc2)c1 gave an inhibition of 94.6%.
Cc1ccc(-c2ncc[nH]2)cc1NC(=O)c1ccc(OCc2ccccn2)cc1 gave an inhibition of 21.3%.
CCC(c1ccccc1)c1c(O)c2ccccc2oc1=O (configuration not stated) gave an inhibition of 16.2%.
Compound O=S(=O)(c1cccc2c(O)nccc12)N1CCCNCC1 has an inhibition of 9.53%.
In the case of Nc1n[nH]c2nc3ccccc3nc12, the inhibition is reported as 53.6%.
Compound COc1nccc(-c2c(-c3ccc(F)cc3)ncn2[C@H]2CC[C@H](O)CC2)n1 has an inhibition of -0.9%.
Cn1nccc1Nc1nccc(-c2ccn([C@H](CO)c3ccc(Cl)c(F)c3)c(=O)c2)n1 was tested, and the inhibition was 26.5%.
With NC(Cc1ccc(Cl)cc1)C(=O)O (racemic) the inhibition was 19.5%.
In the case of COc1cc(Nc2nc3ccccc3nc2NS(=O)(=O)c2ccc(NC(=O)c3ccc(C)c(OC)c3)cc2)cc(OC)c1, the inhibition is reported as 17.4%.
Nn1cnc2cc3ccccc3cc2c1=O showed an inhibition of 17.4%.
